# DAX1 inh-1: DAX1 (NR0B1) inhibitors on StAR promoter, primary screen, cell-based, luminescence, SF-1 (NR5A1), full-length DAX-1; 370,000 tested, 1.1% active; inhibition, % at 6.8 µM; HEK293T StAR-luciferase reporter, SF-1/DAX-1 repression relief;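 active = inhibition above the mean over all tested compounds plus 3 SD, cut at about 3.6% in these data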;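 also: 0% = DAX-1 cells with DMSO and 100% = cells lacking DAX-1 with DMSO; higher inhibition means more luminescence from relief of DAX-1 repression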
# Wee1 stabilizer: Wee1 degradation inhibitors, primary screen, cell-based, HeLa, Wee1K328M-luciferase, luminescence; 220,000 tested, 1.2% active; HeLa Luc-Wee1K328M stability; 100% = proteasome inhibitor MG132 effect; AID 1321, 2008; reporter increase, % at 5 µM;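 active = activation above the mean of all tested compounds plus 3 SD, set per screening run, cut at about 8.8% in these data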;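 also: cells exposed to compound for 20 h before luminescence read; 0% = DMSO alone and 100% = MG132 at 30 µM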
# DAX1 inh-2: DAX1 (NR0B1) inhibitors, primary screen, cell-based, HEK293, Gal4-DAX1, luciferase luminescence. Nuclear receptor subfamily 0 group B member 1 (Homo sapiens), P51843. HEK293 Gal4-DAX1 luciferase reporter. inhibition, % at 6.75 µM. 340,000 tested, 0.99% active;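 active = inhibition above the mean over all tested compounds plus 3 SD, cut at about 4.2% in these data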;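 also: 0% = DAX1-transfected cells with DMSO and 100% = empty-vector control cells with DMSO; inhibition shows as a rise in luminescence from relieved DAX1 repression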
# Target sequence (P51843 207-470 limits assumed): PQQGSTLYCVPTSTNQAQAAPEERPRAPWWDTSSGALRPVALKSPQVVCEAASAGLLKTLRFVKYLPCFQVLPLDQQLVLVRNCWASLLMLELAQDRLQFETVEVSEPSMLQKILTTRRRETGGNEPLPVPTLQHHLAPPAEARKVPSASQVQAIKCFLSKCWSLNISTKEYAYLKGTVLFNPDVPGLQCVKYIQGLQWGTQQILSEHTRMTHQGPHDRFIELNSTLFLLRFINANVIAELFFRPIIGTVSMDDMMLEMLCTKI
# ssDAF-12 act: S. stercoralis DAF-12 nuclear receptor activators, primary screen, cell-based, luminescence, HEK293, GRIP1 co-expression, lit1-tk-luc | Nuclear hormone receptor DAF-12 (Strongyloides stercoralis) | HEK293 ssDAF-12/GRIP1 lit1-tk-luc reporter; % of 3 µM dafachronic acid response | activation, % at 6.8 µM | 370,000 tested, 1% active;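 active = activation above the mean over all tested compounds plus 3 SD, cut at about 0.9% in these data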;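 also: 0% = DMSO-only wells and 100% = 3 µM delta7-dafachronic acid wells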
# hcDAF-12 act: H. contortus DAF-12 nuclear receptor activators, primary screen, cell-based, luminescence, HEK293, lit1-tk-luc reporter; HEK293 hcDAF-12 lit1-tk-luc reporter; 0% DMSO, 100% Δ7-dafachronic acid; 370,000 tested, 1.4% active; activation, % at 6.8 µM;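 active = activation above the mean of all tested compounds plus 3 SD, cut at about 5.5% in these data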;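 also: 100% = response to 3 µM Δ7-dafachronic acid high control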
# hgDAF12 agonist: H. glycines DAF-12 receptor agonists, primary screen, cell-based, luminescence, HEK293, GAL4 fusion, UAS-luciferase. activation, % at 6.8 µM. HEK293 GAL4-hgDAF12 UAS-luciferase reporter, agonist luminescence; normalized to butyrate control. AID 687014, 2013. 370,000 tested, 1.8% active. Nuclear hormone receptor DAF-12 (Heterodera glycines), GAL4 fusion;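 active = activation above a cutoff set at the mean of all screened compounds plus 3 SD, cut at about 10% in these data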;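 also: 0% = DMSO wells and 100% = sodium butyrate wells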
# LXRb hcDAF ctr: LXR agonists, Gal4 luciferase reporter, confirmation, counter-screen for hcDAF-12 agonist project, cell-based, luminescence, HEK293, H. contortus campaign. shares compounds with hcDAF-12 act. HEK293 Gal4-LXR tk-luc reporter, 24 h; normalized: DMSO 0%, positive control 100%. activation, % at 6.8 µM. 3,400 tested, under 10 active. AID 743027, 2013;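 active = mean percent activation of the reporter above a cutoff set as the average over tested compounds plus their standard deviation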
# Target sequence (P55055 whole entry, looked up, the tested form may be a part): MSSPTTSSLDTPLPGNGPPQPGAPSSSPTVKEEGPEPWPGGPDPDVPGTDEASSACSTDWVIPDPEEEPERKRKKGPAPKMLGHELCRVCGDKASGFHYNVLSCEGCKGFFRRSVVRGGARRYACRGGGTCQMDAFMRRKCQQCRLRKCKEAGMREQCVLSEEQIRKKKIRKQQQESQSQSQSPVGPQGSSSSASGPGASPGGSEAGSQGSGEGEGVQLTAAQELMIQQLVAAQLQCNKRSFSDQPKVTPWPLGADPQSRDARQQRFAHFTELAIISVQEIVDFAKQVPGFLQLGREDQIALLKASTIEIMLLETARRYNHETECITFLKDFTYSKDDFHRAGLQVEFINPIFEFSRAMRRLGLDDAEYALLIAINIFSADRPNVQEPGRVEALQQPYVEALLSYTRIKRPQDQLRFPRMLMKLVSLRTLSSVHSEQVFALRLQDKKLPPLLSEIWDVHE
# hcDAF12 ag: H. contortus DAF-12 receptor agonists, confirmation, cell-based, luminescence, HEK293, lit1-tk-luc, triplicate. shares compounds with hcDAF-12 act. HEK293 hcDAF-12 lit1-tk-luc reporter; % of Δ7-dafachronic acid response. activation, % at 6.8 µM. 3,400 tested, 61% active. AID 743032, 2013;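 active = mean activation across triplicate tests above the threshold derived from the earlier primary screen, cut at about 5.5% in these data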;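 also: 0% = DMSO only wells and 100% = 3 µM Δ7-dafachronic acid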
# hgDAF12 conf: H. glycines DAF-12 receptor agonists, confirmation, cell-based, luminescence, HEK293, GAL4-LBD fusion; shares compounds with hgDAF12 agonist; HEK293 GAL4-hgDAF12 luciferase reporter, agonist mode; percent of butyrate response; activation, % at 6.8 µM; 3,300 tested, 80% active;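 active = mean activation over triplicate wells above the hit cutoff derived from the earlier primary screen, cut at about 11% in these data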;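 also: 0% = DMSO low control and 100% = 2 mM sodium butyrate high control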
# LXR ag 2: LXR agonists, Gal4 luciferase reporter, confirmation, counter-screen for hgDAF-12 agonist project, cell-based, luminescence, HEK293, H. glycines campaign; AID 743051, 2013; 3,300 tested, under 10 active; shares compounds with hgDAF12 agonist; 24 h; activation, % at 6.8 µM;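 active = mean activation of the triplicate above a set limit carried over from the primary screen, none filed active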
# The depositor's hits bear a star; . = no result shown. This is a sample that favours compounds with a hit; in the whole collection about 4.6% have one here.
SMILES,DAX1 inh-1,Wee1 stabilizer,DAX1 inh-2,ssDAF-12 act,hcDAF-12 act,hgDAF12 agonist,LXRb hcDAF ctr,hcDAF12 ag,hgDAF12 conf,LXR ag 2
O=C(NCc1cccs1)c1cc(-c2ccccc2)on1,2.8,2.2,3.0,0.0,2.8,16.2*,.,.,14.0*,0.5
Nc1c(C(=O)N2CCOCC2)sc2nc3c(cc12)CCC3,2.4,2.8,-0.4,0.0,3.8,15.9*,.,.,12.8*,0.6
O=C(Nc1ccc2nc(-c3ccccn3)c(-c3ccccn3)nc2c1)N1CCOCC1,-0.1,-0.7,-0.5,-1.1,-1.0,14.8*,.,.,-0.1,0.1
N/C(=N\OC(=O)c1ccccc1Cl)c1cccnc1,2.5,5.8,1.1,1.9*,9.7*,14.7*,1.1,6.4*,14.4*,0.8
Cn1c(N)c(C(=O)CCc2ccccc2)c(=O)n(C)c1=O,4.5*,.,.,0.7,10.5*,21.3*,0.9,6.8*,10.1,0.5
CCC(=O)NC(c1ccc(OC)cc1)c1c(O)ccc2ccccc12 (centres undefined),-1.6,0.7,-1.2,-1.4,-1.0,-0.4,.,.,.,.
Cc1ccc(NC(=O)c2cc3ccccc3oc2=N)cc1,3.7*,.,2.4,0.9*,10.9*,14.2*,1.1,16.6*,6.7,0.6
COc1ccc2cc(-c3nc4ccccc4n3C)c(=O)oc2c1,4.1*,0.3,3.0,0.1,6.8*,16.1*,0.8,5.5,11.3*,0.4
Cc1nc(N)sc1N=Nc1ccc(Br)cc1,3.9*,0.0,5.4*,1.5*,8.6*,16.6*,1.0,4.2,20.9*,0.9
O=C(NCC1CC1)c1csc([C@@H]2O[C@H](CO)[C@H](O)[C@H](O)[C@H]2O)n1,3.2,.,.,-0.1,0.5,0.1,.,.,.,.
Cc1ccsc1C(=O)Nc1nc2ccccc2[nH]1,4.5*,2.9,-2.2,1.1*,10.3*,16.9*,1.4,10.2*,17.3*,1.0
CNS(=O)(=O)c1cn(CC(=O)NCc2ccc(OC)cc2)cc1S(=O)(=O)NC,0.2,.,2.0,-1.6,-0.6,1.6,.,.,.,.
Cc1ccc(-c2cnc3ccccc3n2)cc1C,2.7,.,2.6,1.5*,14.3*,14.4*,1.9,15.7*,19.8*,1.4
N#Cc1ccsc1NC(=O)COC(=O)c1ccc(Br)o1,1.4,.,0.0,-0.2,2.1,3.9,.,.,.,.
Clc1ccc(-c2nc3nc4ccccc4nc3n2Cc2ccco2)cc1,3.1,-1.5,3.5,1.1*,8.4*,14.1*,0.6,5.8*,7.3,0.2
O=C(Nc1ccccc1)c1cc2ccc3ccccc3c2s1,1.5,5.2,4.4*,2.8*,12.5*,15.2*,1.0,9.8*,16.1*,0.7
COc1ccc2nc(N=NC3=C(O)CC(C)(C)CC3=O)sc2c1,-2.1,3.6,-0.7,-0.8,-0.4,-3.5,.,.,.,.
CC1Oc2ccc(C#N)cc2N(Cc2cccc(F)c2)C1=O (centres undefined),0.5,.,.,-1.2,-2.2,2.8,.,.,.,.
O=C(NCCCN1CCOCC1)c1ccc(CS(=O)(=O)c2c(Cl)cccc2Cl)o1,0.4,-1.6,4.0,-1.5,-0.2,-1.3,.,.,.,.
O=C(NC(=S)Nc1cccc(O)c1)C1CCCCC1,2.4,.,2.8,-0.4,0.6,8.9,.,.,.,.
CC(C)Oc1ccc(S(=O)(=O)N2CCCCCC2)c2ccccc12,0.0,.,.,-0.9,-3.6,-2.9,.,.,.,.
O=C(/C=C/c1ccccc1Cl)c1ccc(O)cc1,0.1,0.9,0.8,-0.8,-0.3,4.4,.,.,.,.
COc1ccc(-c2cc(=O)c3cc(O)ccc3o2)cc1,2.5,0.3,5.2*,0.6,5.1,24.3*,.,.,17.2*,0.7
CCc1ccc(C2CC(c3ccco3)=NN2S(C)(=O)=O)cc1 (centres undefined),3.4,-0.9,2.2,1.3*,9.2*,17.9*,1.3,8.9*,18.0*,1.0
Cc1[nH]c2ccccc2c1CC(=O)Nc1ccc(Nc2ccccc2)cc1,0.8,.,.,0.1,0.2,4.6,.,.,.,.
SMILES,DAX1 inh-1,Wee1 stabilizer,DAX1 inh-2,ssDAF-12 act,hcDAF-12 act,hgDAF12 agonist,LXRb hcDAF ctr,hcDAF12 ag,hgDAF12 conf,LXR ag 2
CCCCCNc1nc2sc3c(c2c(=O)n1-c1cccc(Cl)c1)CCN(C)C3,-0.6,4.1,0.8,-1.4,-1.1,-1.9,.,.,.,.
O=C(/C=C/Nc1ccc(F)c(F)c1)c1cccs1,3.3,1.1,4.1,0.9,15.6*,14.6*,2.4,14.9*,23.0*,0.9
O=C(/C=C/c1ccccc1Cl)Nc1ccccc1,2.8,9.3*,.,2.6*,15.7*,19.8*,2.5,16.2*,24.9*,1.2
Cc1ccc(Nc2nc(-c3cccs3)cs2)nc1,4.0*,6.6,2.2,0.7,13.2*,14.7*,1.6,13.8*,9.5,1.0
Cc1ccc(NC(=O)c2cc3nc(C)cc(C)n3n2)cc1,4.3*,6.3,0.5,0.5,8.5*,16.3*,1.3,5.4,16.7*,0.7
C[C@H](CO)N1C[C@H](C)[C@H](CN(C)S(=O)(=O)c2cccs2)OCc2cnnn2CCCC1=O,0.4,.,-0.6,0.1,-1.7,2.8,.,.,.,.
COc1ccccc1C(=O)Nc1nc(-c2ccc3c(c2)OCCO3)cs1,0.7,-1.4,-0.5,-0.9,-3.8,-2.1,.,.,.,.

# Assay outcomes as filed in PubChem.
